Hits are enriched below; roughly 19% of the tested compounds scored in any of these assays.
DT40 TDP1 CPT – qHTS for Inhibitors of human tyrosyl-DNA phosphodiesterase 1 (TDP1): qHTS in cells in presence of CPT; chicken DT40 Tdp1-/-;hTDP1 cells + 20 nM CPT, ATP luminescence, 48 h; Potency, µM (top dose mostly 46.2 µM), for inactives: at the highest dose activity change, negative = growth inhibition, most hits filed as inhibitors; 420,000 tested, 12% active; AID 686979, 2013; further: potency means the concentration at half of the fitted maximal effect; on the % scale 0 is the no-effect control and ±100 the full control effect; nearly all actives have a fitted effect of over 55% in size
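Chicken DT40 Tdp1-/- cells complemented with human TDP1, 400 cells/well, exposed to compounds plus 20 nM camptothecin for at least 48 h at 37 C; viability read as ATP content by CellTiter-Glo luminescence.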
TGFb SMAD3 inh – qHTS for Inhibitors of TGF-b. 410,000 tested, 1.2% active. Potency, µM (highest dose often 46.1 µM), inactives show at the top dose activity, negative = inhibition, hits mostly inhibitors. HepG2 CAGA-GFP TGF-b/SMAD3 reporter, GFP fluorescence, 18 h; TGF-beta stimulated, 500 pg/mL final; further: potency means the concentration at half of the fitted maximal effect; on the % scale 0 is the no-effect control and ±100 the full control effect; nearly all actives have a fitted effect of over 65% in size
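Inhibition of TGF-beta-driven CAGA-GFP reporter expression in HEPG2 cells is measured by cellular GFP fluorescence after 18 h stimulation with 500 pg/mL recombinant TGF-beta in 1% FBS medium at 37 degrees C.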
TDP1 inh – qHTS Assay for Inhibitors of Tyrosyl-DNA Phosphodiesterase (TDP1); Potency, µM (titrated, usually from 130 µM), without a hit: at the top dose activity change, negative = inhibition, usual class: inhibitors; recombinant TDP1, AlphaScreen DNA substrate cleavage; 350,000 tested, 0.28% active; further: potency means the concentration at half of the fitted maximal effect; on the % scale 0 is the no-effect control and ±100 the full control effect; nearly all actives have a fitted effect of over 40% in size
Target sequence (Q9NUW8 whole entry, looked up): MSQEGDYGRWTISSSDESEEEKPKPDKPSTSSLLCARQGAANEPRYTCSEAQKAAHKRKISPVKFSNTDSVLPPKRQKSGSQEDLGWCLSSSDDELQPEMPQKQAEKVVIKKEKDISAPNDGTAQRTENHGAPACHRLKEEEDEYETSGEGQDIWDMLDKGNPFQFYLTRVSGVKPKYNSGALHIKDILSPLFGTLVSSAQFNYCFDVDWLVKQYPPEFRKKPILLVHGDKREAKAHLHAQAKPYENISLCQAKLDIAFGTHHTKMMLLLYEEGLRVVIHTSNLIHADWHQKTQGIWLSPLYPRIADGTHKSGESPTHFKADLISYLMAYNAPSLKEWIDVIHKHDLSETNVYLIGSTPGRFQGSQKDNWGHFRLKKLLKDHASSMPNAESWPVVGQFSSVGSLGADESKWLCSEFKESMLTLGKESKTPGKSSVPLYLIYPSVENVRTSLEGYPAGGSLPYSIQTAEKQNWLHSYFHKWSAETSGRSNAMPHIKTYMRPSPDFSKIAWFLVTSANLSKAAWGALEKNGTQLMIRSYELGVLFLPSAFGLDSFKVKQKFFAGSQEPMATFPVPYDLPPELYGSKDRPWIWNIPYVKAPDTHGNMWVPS
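Compounds were preincubated with Tdp1 (1 nM final) for 15 min at room temperature before substrate (15 nM final) started a 5 min reaction; beads (10 ug/ml final) were then added for 10 min before AlphaScreen detection.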
IL1B secr inh – qHTS for Inhibitors of Inflammasome Signaling: IL-1-beta AlphaLISA Primary Screen | activity change, % at 57.5 µM | 360,000 tested, 4.7% active | AID 743279, 2014 | THP-1 LPS/ATP IL-1B secretion, AlphaLISA, 16 h; stronger effect = lower value; in the data active means activity change below about -50%; inconclusive means mostly about -30% to -49%; further: on the % scale 0 is the no-effect control and ±100 the full control effect
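THP-1 cells pretreated 1 hr with compounds (up to 57.5 uM final), then stimulated with LPS (250 ng/mL final) plus ATP (1.25 mM final); secreted IL-1B measured by AlphaLISA after 16 hr, decreased signal indicating inhibition.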
DT40 TDP1 no CPT – qHTS for Inhibitors of human tyrosyl-DNA phosphodiesterase 1 (TDP1): qHTS in cells in absence of CPT; AID 686978, 2013; DT40 Tdp1-/- hTDP1 cells, no CPT, ATP luminescence, 48 h; 420,000 tested, 15% active; Potency, µM (titrated, usually from 46.2 µM), for inactives: at the highest dose activity change, negative = growth inhibition, most hits filed as inhibitors; further: potency means the concentration at half of the fitted maximal effect; on the % scale 0 is the no-effect control and ±100 the full control effect; nearly all actives have a fitted effect of over 55% in size
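Luminescent ATP content (CellTiter-Glo) served as the growth readout. Knockout chicken DT40 cells expressing human TDP1 were exposed to compounds without camptothecin for a minimum 48 hr at 37 °C.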
HepG2 tox – qHTS for Inhibitors of TGF-b: Cytotox Counterscreen; HepG2 CAGA-GFP viability, ATP luminescence, 18 h; Potency, µM (titrated, usually from 46.1 µM), for inactives: at the top dose activity change, negative = cytotoxicity, actives largely listed as cytotoxic; 410,000 tested, 0.76% active; further: potency means the concentration at half of the fitted maximal effect
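CellTiter-Glo luminescence gave cytotoxicity after 18 hours at 37 degrees C. The cells were HepG2 CAGA-GFP in 1% FBS DMEM, stimulated with 500 pg/mL TGF-beta after compound addition. %Activity was normalised to no-cell wells (complete cell-killing) and DMSO (no toxicity), and curves were fitted and classified.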
* marks the source's active call; other numbers are inactive results; i = inactive; ? = inconclusive; / = no result given; [ ] = remark or other dose. Unless noted, the call rests on the fitted dose curve; in most records, active means well fitted curve in the direction sought with a large enough effect; inconclusive means small, poorly fitted or top-dose-only effect, or another doubt; inactive means no such curve, though single readings can be large; an effect the other way counts as inactive or inconclusive.

SMILES	DT40 TDP1 CPT	TGFb SMAD3 inh	TDP1 inh	IL1B secr inh	DT40 TDP1 no CPT	HepG2 tox
CCN1/C(=C/c2ccc3ccccc3[n+]2CC)C=Cc2ccccc21	1.6µM*	1.8µM*	5%	-55*	1.5µM*	10µM*
CCCCOc1cccc(C(=O)NC(=S)Nc2cccc(C(F)(F)F)c2)c1	?	?	8%	-9	29µM*	-36%
CCOC(=O)c1cc(C)n(Cc2cccc(OC)c2OC)c1C	?	0%	8%	-8	?	-32%
Cc1nc(-c2cccc(S(=O)(=O)N3CCC(C)CC3)c2)cs1	?	?	1%	11	?	4%
Cc1cc(Cl)c(S(=O)(=O)Nc2ccon2)cc1OCC(=O)NC1CCCCC1	-5%	?	6%	0	5%	-3%
Fc1ccccc1C1c2cccn2CCN1C(=S)Nc1cccc(Br)c1 (configuration not stated)	-2%	4%	6%	0	16%	-2%
CN(C)c1ccc(-c2cncnc2NCCc2cnc[nH]2)cc1	?	/	/	/	-23%	/
CC(=O)NN1C(=O)c2ccc3c4c(ccc(c24)C1=O)C(=O)N(NC(C)=O)C3=O	?	7.9µM*	-3%	82	?	10µM*
C=CCC[C@H](Cc1ccc(F)cc1)C(=O)OC[C@@H](NC(=O)[C@H](CC=C)CC(=O)NCCO)C(C)(C)C	?	?	0%	-4	?	-20%
C/C(=N\Nc1nc(N2CCCCC2)nc(N2CCOCC2)n1)c1ccccc1O	?	-24%	-1%	-86*	21µM*	-50%
COc1ccc(OC(C)C(=O)N(C)Cc2nc(-c3ccc(OC)cc3)no2)cc1 (configuration not stated)	?	2%	6%	25	?	2%
COc1cccc(CNc2ncc(C(=O)Nc3cc(OC)c(OC)c(OC)c3)c(C)n2)c1	8.2µM*	-1%	/	26	9.2µM*	-11%
O=C(c1ccc2c(c1)N(Cc1ccc(F)cc1)CCS2)N1CCN(c2ccccc2)CC1	21µM*	?	4%	/	23µM*	-51%
Cc1cc(NC(=O)Nc2ccc(C)c(C)c2)no1	23µM*	-6%	3%	14	-102%	-13%
CCOc1ccc(NC(=O)N2CCN(c3nnc(C)c4c(C)n(-c5ccccc5)nc34)CC2)cc1	-17%	2%	8%	/	-6%	0%
O=C(CCC(=O)N(CC(=O)NC1CCCCC1)Cc1cccs1)Nc1ccccn1	9%	-10%	0%	18	-1%	-3%
NCCC[C@@H](CC(=O)N[C@@H]1CCCC[C@H]1C(=O)N[C@H](CC(=O)N[C@@H](CCC(=O)O)CC(=O)O)Cc1ccccc1)NC(=O)C[C@H](Cc1c[nH]c2ccccc12)NC(=O)[C@@H]1CCCC[C@H]1N	/	/	2%	/	/	/
COC(=O)COc1ccc(/C=N/NC(=O)CN(c2ccccc2OC)S(=O)(=O)c2ccccc2)cc1	?	-7%	/	-96*	?	-10%
O=C(Cl)c1c(Cl)cccc1Cl	/	/	13%	/	/	/
COc1ccc2nc(Nc3nc4cc5c(cc4s3)OCO5)sc2c1	?	-16%	6%	38	7.3µM*	-28%
Cn1ccc2c(-c3ccc(C(C)(C)C)cc3)cc3c(c21)C1CCC3O1 (configuration not stated)	?	11µM*	/	8	23µM*	-39%
CCOc1ccc(N(CC(=O)Nc2ccccc2C)S(=O)(=O)c2c(C)noc2C)cc1	4.6µM*	?	4%	29	2.9µM*	4%
CCN(C(=O)c1cc2c(Cl)nc3ccc(C)cc3c2s1)c1cc(OC)ccc1OC	?	-26%	-1%	/	15µM*	3%
Cc1cc(C)cc(Oc2cc(NC(=O)c3cn(C)nc3C)cc([N+](=O)[O-])c2)c1	2.2µM*	?	4%	5	1.4µM*	-31%
Cc1cccc(-n2c(C)cc(C=C3C(=O)c4ccccc4C3=O)c2C)c1	?	3%	6%	-58*	13µM*	1%
SMILES	DT40 TDP1 CPT	TGFb SMAD3 inh	TDP1 inh	IL1B secr inh	DT40 TDP1 no CPT	HepG2 tox
Cc1ccc(-c2nc(CCNC(=O)C(=O)Nc3ccc(C)c(Cl)c3)cs2)cc1	?	-4%	-1%	/	?	0%
CCCn1c(-c2ccc(F)cc2)nc2c(NCC(C)(C)CN(C)C)nc(C)nc21	/	/	5%	/	/	/
CCN(CC)CCCN=C1N[C@@H](c2cccc(C(F)(F)F)c2)C(C(=O)OC)=C(C)N1CC	?	?	0%	-26	-86%	-113%
CC(C)c1nc2ccc(C(=O)NCCCN3CCN(c4cccc(Cl)c4)CC3)cc2o1	18µM*	?	4%	/	21µM*	-18%
COc1ccccc1NC(=O)c1cc(S(=O)(=O)N2CCC3(CC2)OCCO3)ccc1F	?	-8%	1%	17	-7%	-8%
CC(C)C[C@H]1CNC(=O)C(=O)N1C[C@@H]1CCCN1C[C@H](Cc1ccc(O)cc1)N1C[C@H](Cc2ccccc2)N(CC2CCCCC2)C(=O)C1=O	?	/	/	-59*	?	/
Cc1ccc(C(=O)OCC(=O)N2CCC(c3ccccc3)=N2)cc1	?	-1%	1%	-85*	?	-2%
CC(Sc1nc(N(C)C)nc(N2CCOCC2)n1)C(=O)Nc1ccccc1 (configuration not stated)	-26%	5%	1%	9	7.3µM*	-10%
O=C(/C=C/c1cn(-c2ccccc2)nc1-c1cccnc1)N1CCCCC1	?	-29%	0%	-20	18µM*	-36%
COc1ccc(-n2nnnc2C2CCN(S(=O)(=O)c3cccc(C(F)(F)F)c3)CC2)cc1	-19%	-2%	-2%	/	-14%	-12%
CCN1CCN(C(=O)c2cnn(-c3ccc(F)cc3)c2-n2cccc2)CC1	/	6%	3%	/	/	3%
O=C(COc1ccccc1)NCc1ccc2c(c1)CCN2C(=O)c1ccccc1	12µM*	-5%	7%	/	6.5µM*	4%
CCCCNC(=O)C(c1ccc(OCC(=O)OC)c(C(=O)OC)c1)N(Cc1ccccn1)C(=O)CCCCCN1C(=O)NC(c2ccc(-c3ccccc3)cc2)C(C(=O)OCc2ccccc2)=C1C (configuration not stated)	/	/	10%	/	/	/
COc1ccccc1-c1ccc2ncnc(N3CCNCC3)c2c1	?	/	/	/	14%	/
CCN(CC)S(=O)(=O)c1ccc(N2CCCC2)c(NC(=O)c2ccccc2OC)c1	?	?	-1%	-2	15µM*	-30%
